Bioassay records (PubChem BioAssay)
This is a sample that favours compounds with a hit; in the whole collection about 19% have one here.
HT1080 IDH1KD tx = toxicity to HT-1080 IDH1 knockdown cells (counter line) | HT-1080 IDH1 knockdown viability, ATP luminescence, 48 h | Potency, µM (titrated, usually from 46.1 µM), without a hit: at the top dose activity, negative = toxicity, usual class: cytotoxic | actives 2% (n = 360,000) | AID 686971;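 also: potency is read from the fitted curve at half-maximal effect; 0% = DMSO wells and -100% = cell-free medium wells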
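After a 2 h attachment period, IDH1KD HT-1080 cells took pin-transferred compound for 48 h at 37 °C; ATP-based luminescence after 10 min room-temperature reagent incubation reported viability.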
DT40 TDP1 no CPT = qHTS for Inhibitors of human tyrosyl-DNA phosphodiesterase 1 (TDP1): qHTS in cells in absence of CPT. DT40 Tdp1-/- hTDP1 cells, no CPT, ATP luminescence, 48 h. Potency, µM (top dose mostly 46.2 µM), for the others: at the highest dose activity change, negative = growth inhibition, most hits filed as inhibitors. actives 15% (n = 420,000). AID 686978, 2013; also: potency is read from the fitted curve at half-maximal effect; nearly all actives have a fitted effect of over 55% in size
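Chicken DT40 Tdp1-/- cells stably complemented with human TDP1 were seeded at 400 cells/well with DMSO in place of 20 nM camptothecin. After compound pinning, cells grew at least 48 hr at 37 °C; viability read by CellTiter-Glo luminescence.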
HT1080NT lethal = kills 2HG-producing HT-1080-NT fibrosarcoma cells. HT-1080-NT fibrosarcoma viability, CellTiter-Glo ATP luminescence, 48 h. Potency, µM (doses to about 46.1 µM), inactives show at the top dose activity, negative = less viability, most hits filed as cytotoxic. actives 1.6% (n = 360,000). AID 686970;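 also: NT is the 2HG producing partner of a matched IDH1 knockdown line; potency is read from the fitted curve at half-maximal effect; 0% = DMSO-treated cells and -100% = media-only wells without cells; nearly all actives have a fitted effect of over 55% in size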
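HT-1080-NT; 750 cells/well; 5% FBS RPMI; 48 h compound, 37 degrees C; CellTiter-Glo luminescence; curve fitting and curve-class assignment.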
IL1B secr inh = inflammasome signaling inhibition, IL-1 beta readout. actives 4.7% (n = 360,000). activity change, % at 57.5 µM. THP-1 LPS/ATP IL-1B secretion, AlphaLISA, 16 h; stronger effect = lower value; in the data active = activity change below about -50%; inconclusive = mostly about -30% to -49%
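THP-1 cells pretreated 1 hr with compounds (up to 57.5 uM final), then stimulated with LPS (250 ng/mL final) plus ATP (1.25 mM final); secreted IL-1B measured by AlphaLISA after 16 hr, decreased signal indicating inhibition.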
DT40 TDP1 CPT = growth inhibition of DT40 Tdp1-/-;hTDP1 cells with camptothecin (screen for TDP1 inhibitors); chicken DT40 Tdp1-/-;hTDP1 cells + 20 nM CPT, ATP luminescence, 48 h; Potency, µM (titrated, usually from 46.2 µM), without a hit: at the highest dose activity change, negative = growth inhibition, actives largely listed as inhibitors; actives 12% (n = 420,000); AID 686979; also: potency is read from the fitted curve at half-maximal effect; nearly all actives have a fitted effect of over 55% in size
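Chicken DT40 Tdp1-/- cells stably complemented with human TDP1 were seeded at 400 cells/well in medium containing 20 nM camptothecin, exposed to pin-transferred compounds, and grown at 37 °C for at least 48 hr. Viability was read as ATP luminescence.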
Numbers without * were called inactive; ? = inconclusive; . = no result given; [ ] = dose if it differs, or a comment. Unless noted, calls follow the shape of the dose curve; as a rule, active = well fitted curve in the direction sought with a large enough effect; inconclusive = small, poorly fitted or top-dose-only effect, or another doubt; inactive = no such curve, though single readings can be large; an effect the other way counts as inactive or inconclusive. Unless noted, % is scaled to controls: 0 for no effect and ±100 for the full control effect.

SMILES	HT1080 IDH1KD tx	DT40 TDP1 no CPT	HT1080NT lethal	IL1B secr inh	DT40 TDP1 CPT
CN1CCN(C(=O)c2ccc(CSc3nc4ccncc4n3Cc3ccc(F)cc3)cc2)CC1	-13.4%	-29.7%	-18.8%	-22.8	-14.3%
COc1cccc(-c2cn3nc4c(nc3n2)CCCC4)c1	16.4µM*	16.4µM*	?	-12.7	-35.3%
CC(=O)Nc1nonc1-c1nnc(SCC(=O)Nc2cccc(C)c2C)n1-c1ccccc1	.	25.9µM*	.	.	23.1µM*
COc1cc2oc3ccccc3c(=O)c2cc1OC	-0.3%	?	-24.0%	-50.6*	?
COc1ccccc1N1CCN(CC(=O)Nc2ccccc2C(=O)NC(C)c2ccccc2)CC1 (configuration not stated)	-2.4%	18.4µM*	14.4%	-10.1	14.6µM*
COC(=O)c1sc2nc(-c3ccccc3)nc(N3CCN(C)CC3)c2c1C	-18.2%	25.9µM*	-15.6%	-15.0	?
O=C(Nc1ccc(F)c(F)c1)c1cc(S(=O)(=O)N2CCc3ccccc32)ccc1F	.	10.3µM*	.	.	10.3µM*
O=C(COc1ncnc2sccc12)N1CCc2ccccc2C1	10.8%	-4.5%	17.3%	9.4	-9.0%
COC(=O)c1c(-c2ccc(S(C)(=O)=O)cc2)sc2ccc(OC)cc12	-25.3%	13µM*	-6.2%	-14.9	?
COc1ccccc1NS(=O)(=O)c1ccc(C(=O)NCC2(N(C)C)CCCCC2)cc1	8.2%	?	3.5%	-1.6	-19.3%
Cc1ccc(CN(C)CC(=O)Nc2ccc3c(c2)CCC3)cc1	-12.8%	?	-2.1%	-66.4*	-5.5%
CC(=O)Nc1cccc(-c2ccnc3c2CC(C)(C(=O)NCc2cccc(Cl)c2)O3)c1 (configuration not stated)	?	4.11µM*	?	64.5	3.66µM*
COc1cc2c(cc1OC)C(COc1ccc3c(C)cc(=O)oc3c1)N(C(=O)c1cccc(OC)c1OC)CC2 (configuration not stated)	.	23.1µM*	.	.	?
Cc1cccc(C)c1NC(=O)CN1CCN(C(=O)CNC(=O)Cc2cccc3ccccc23)CC1	2.9%	14.6µM*	-16.3%	2.7	?
COc1ccc(-n2c(=O)c3c(c4cc(OC)ccc4n3C)n(C)c2=O)cc1	.	0.6%	.	.	-1.9%
CCOC(=O)C1CCCN(C(=O)c2ccc3oc(CCc4ccccc4)nc3c2)C1 (configuration not stated)	1.9%	?	7.6%	9.1	-27.5%
COc1ccc(-c2c(C)nn3c(N4CCN(c5cc(Cl)ccc5C)CC4)cc(C)nc23)cc1OC	.	?	.	.	-2.7%
O=C(Nc1nc2ccc(Cl)cc2s1)c1ccc(N2CCCCC2)c([N+](=O)[O-])c1	2.9%	20.6µM*	-1.0%	?	16.4µM*
CCCCN1CCc2c([nH]c3c(C)cccc23)C1=O	-13.4%	?	-19.9%	-19.6	29.1µM*
Cn1c(CNC(=O)CNC(=O)c2ccc(C(C)(C)C)cc2)cc(=O)n(C)c1=O	1.0%	7.9%	3.7%	41.4	-1.7%
CC(C)N1CCC(=NNC(=O)c2cccs2)CC1	10.3%	4.2%	17.8%	6.1	-4.2%
CC1=CC(c2ccc(Cl)cc2)n2nc(NC(=O)CCC(=O)O)nc2N1 (configuration not stated)	-1.1%	-3.0%	-0.3%	19.6	4.1%
COc1ccc(CNC(=O)CN2CCN(c3ccc(F)cc3)CC2)cc1	0.0%	-4.9%	4.6%	-1.9	-4.4%
CC(=O)Nc1ccc(-c2ccnc3c2CC(C)(C(=O)NCc2cccc(Cl)c2)O3)cc1 (configuration not stated)	?	23.1µM*	?	-13.1	?
CCOc1ccc(-c2csc3ncn(-c4ccc(OC)cc4)c(=O)c23)cc1	-20.7%	16.4µM*	-14.8%	?	?
SMILES	HT1080 IDH1KD tx	DT40 TDP1 no CPT	HT1080NT lethal	IL1B secr inh	DT40 TDP1 CPT
CCOC(=O)N(C)c1c(CC)nc2c(OCc3ccc(C(F)(F)F)cc3)cccn12	?	13µM*	?	-8.8	?
COc1ccccc1CN1C(=O)C(=O)c2cccc(C)c21	.	6.51µM*	.	.	13µM*
CC(=O)Nc1cccc(C(=O)/C=C/c2ccc(F)cc2)c1	11.6µM*	4.61µM*	3.6%	-192.2*	2.31µM*
CC(C)(C)OC(=O)N1CCc2onc(-c3ccccc3[N+](=O)[O-])c2C1=O	7.3%	19.7%	7.7%	15.7	11.5%
O=C(CSc1ccnc(=O)[nH]1)NCc1ccc(F)cc1	.	2.6%	.	.	-1.1%
CO[C@H]1/C=C/O[C@@]2(C)Oc3c(C)c(O)c4c(O)c(c5c(c4c3C2=O)NC2(CCN(CC(C)C)CC2)N=5)=NC(=O)/C(C)=C\C=C\[C@H](C)[C@H](O)[C@@H](C)[C@@H](O)[C@@H](C)[C@H](OC(C)=O)[C@@H]1C	-27.8%	20.6µM*	?	-13.7	?
COc1cc(OC)c(OC)cc1CN1CCCC(C(=O)c2sccc2C)C1 (configuration not stated)	-11.2%	?	-19.7%	-6.1	?
CC1=C(C(=O)N2CCCCCC2)CC(CC(=O)NCCCN(C)C)C(=O)N1Cc1ccccc1 (configuration not stated)	23.5%	24.3%	7.8%	-18.7	5.3%
O=C(Nc1cc(C(F)(F)F)ccc1Cl)C(Sc1nnc(-c2cccs2)o1)c1ccccc1 (configuration not stated)	-21.5%	-0.9%	-10.9%	0.0	-2.5%
Cc1cc2nc(N3CCN(C(=O)c4cccs4)CC3)sc2cc1C	8.6%	?	18.0%	9.6	-21.7%
COc1ccc(-c2nc(-c3cccc(C)c3)nc(N3CCN(C)CC3)c2C#N)cc1	-0.3%	16.4µM*	0.1%	-20.2	14.6µM*
N#CC(c1cccc([N+](=O)[O-])c1)C(CC(=O)c1ccccc1)c1ccccc1 (configuration not stated)	-24.6%	23.1µM*	-11.8%	-6.0	18.4µM*
O=C(Nc1nc(-c2ccccc2)cs1)C1CCCN(S(=O)(=O)c2cccc([N+](=O)[O-])c2)C1 (configuration not stated)	-0.7%	?	-15.0%	-24.8	20.6µM*
COc1ccc(C(CNCC(O)COc2c(C)ccc(C)c2C)N(C)C)cc1 (configuration not stated)	-10.0%	11.6µM*	-19.3%	-7.7	25.9µM*
CC1CN(C(=O)CCC(=O)NCCCN2CCN(Cc3ccccc3)CC2)c2cc(Cl)ccc2O1 (configuration not stated)	-2.1%	?	-10.8%	-22.2	20.6µM*
CCOc1ccccc1C1NC(=O)NC(C)=C1C(=O)OC1CCCC1C (configuration not stated)	-8.4%	?	-0.5%	-2.7	-25.6%
CCC(=O)Nc1ccccc1C(=O)OCC(=O)c1cccc2ccccc12	7.6%	-24.2%	11.3%	41.4	?
CCOC(=O)C1CCCN(C(=O)c2ccc3nc(-c4ccc(OC)c(OC)c4)c(-c4ccc(OC)c(OC)c4)nc3c2)C1 (configuration not stated)	-13.7%	?	-16.6%	-8.5	29.1µM*
COc1cccc(CSc2nc3ccccc3c3nc(CCn4c(C)nc5ccccc54)nn23)c1	.	-26.2%	.	.	?
COc1ccc(N(CC(=O)N2CCCC2)S(=O)(=O)c2ccc(NC(C)=O)cc2)cc1	5.8%	-6.4%	22.6%	12.8	-0.5%
